A short description of test [1]: viability loss in pontine glioma line – cell-based, SU-DIPG-XVII, MIPE5.0, CellTiter-Glo, qHTS, dose response (AID 1347060; cut-off not given, nearly all actives have AC50 up to about 26 µM;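 for AC50: cells exposed to compound for 48 hours before viability readout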). To be noted: CellTiter-Glo ATP luminescence. A general note: In ATP-based viability assays light output follows the ATP content of the culture.
The nature of test [2]: viability loss in pontine glioma line – cell-based, SU-DIPG-XIII, MIPE4.0, CellTiter-Glo, qHTS, dose response (AID 1347061; cut-off not given, nearly all actives have AC50 up to about 37 µM;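 note: cells exposed to compound for 48 hours before readout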). The note with it: CellTiter-Glo ATP luminescence.
Test [3] is described as follows: viability loss in pontine glioma line – cell-based, JHH-DIPG-1, MIPE4.0, CellTiter-Glo, qHTS, dose response (AID 1347062; cut-off not given, nearly all actives have AC50 up to about 27 µM). To be noted: JHH-DIPG-1 viability, CellTiter-Glo ATP luminescence.
Test [4] in a line: viability loss in pontine glioma line – cell-based, SU-DIPG-IV, MIPE4.0, CellTiter-Glo, qHTS, dose response (AID 1347063).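 Note: compound exposure lasted 48 hours before the viability readout.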 To be noted: CellTiter-Glo ATP luminescence.
A short description of test [5]: growth inhibition of DIPG cells – cell-based, MIPE4.0 library, CellTiter-Glo luminescence, qHTS (AID 1347066).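 Note: cells exposed to compound for 48 hours before readout.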 To be noted: SU-DIPG-VI viability, CellTiter-Glo ATP luminescence.
Test [6] is described as follows: JHH-DIPG-1 glioma cell viability, MIPE5.0 library, CellTiter-Glo luminescence, qHTS (AID 1347067; cut-off not given, nearly all actives have AC50 up to about 26 µM;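 note: cells exposed to compound for 48 hours before readout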). The note with it: JHH-DIPG-1 glioma viability, CellTiter-Glo ATP luminescence.
A short description of test [7]: growth inhibition of DIPG cells – cell-based, MIPE5.0 library, qHTS (AID 1347068; cut-off not given, nearly all actives have IC50 up to about 30 µM). To be noted: SU-DIPG-XXV viability. (Quantitative high-throughput screening tests each substance at several concentrations.)
Test [8] in a line: compounds altering viability of human ES cells (AID 493140; call rule not given here;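 note: cells exposed to compounds for four days before counting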). The note with it: human embryonic stem cell survival screen; active compounds read high.
In test [9] the test system is Aerobactin synthetase IucA (Klebsiella pneumoniae). Briefly: inhibition of K. pneumoniae IucA enzyme – biochemical, Tocris library, absorbance (AID 1345561; call rule not given here;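 note: 100% = enzyme without compound and 0% = no enzyme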). To be noted: purified IucA enzyme assay, absorbance (OD) read-out; active compounds read low;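 tested at 8 µM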.
Test [10] in a line: compounds altering Cy5-DNA-NS3h complex signal – biochemical, LOPAC1280, artefact control for HCV NS3 helicase inhibitor project (AID 687037; call rule not given here). The note with it: Cy5-DNA-NS3h complex fluorescence interference counterscreen. In general terms: A counterscreen serves to expose hits that act by an unwanted route or on another target.
Test [11] can be described thus: viability loss in pontine glioma line – cell-based, SU-DIPG-XIII, MIPE5.0, CellTiter-Glo, qHTS, dose response (AID 1347064; cut-off not given, nearly all actives have AC50 up to about 23 µM). To be noted: CellTiter-Glo ATP luminescence.
For test [12], the target named is ATP-dependent translocase ABCB1 (Homo sapiens) (UniProt P08183). Briefly: P-glycoprotein substrate transport blockade – cell-based (AID 377; in the data active = fluorescence slope change above about 50%). To be noted: MDR1-expressing cells, fluorescent substrate accumulation slope; active compounds read high; concentration not given here.

Results on 22 molecules are retold here after PubChem BioAssay.

Several values for one entry are separate records, joined by “and”; a condition that tells them apart may be missing. Equal entries are not always repeated. Values without a mark were called inactive. Results filed as inconclusive are left out. Activity calls are given as the source filed them. Unless noted, no cut-off is given here; in the data, nearly all actives have AC50 up to about 30 µM. Peptide text beside a SMILES is read from it.

ATP-dependent translocase ABCB1 (Homo sapiens), sequence (P08183 whole entry, looked up): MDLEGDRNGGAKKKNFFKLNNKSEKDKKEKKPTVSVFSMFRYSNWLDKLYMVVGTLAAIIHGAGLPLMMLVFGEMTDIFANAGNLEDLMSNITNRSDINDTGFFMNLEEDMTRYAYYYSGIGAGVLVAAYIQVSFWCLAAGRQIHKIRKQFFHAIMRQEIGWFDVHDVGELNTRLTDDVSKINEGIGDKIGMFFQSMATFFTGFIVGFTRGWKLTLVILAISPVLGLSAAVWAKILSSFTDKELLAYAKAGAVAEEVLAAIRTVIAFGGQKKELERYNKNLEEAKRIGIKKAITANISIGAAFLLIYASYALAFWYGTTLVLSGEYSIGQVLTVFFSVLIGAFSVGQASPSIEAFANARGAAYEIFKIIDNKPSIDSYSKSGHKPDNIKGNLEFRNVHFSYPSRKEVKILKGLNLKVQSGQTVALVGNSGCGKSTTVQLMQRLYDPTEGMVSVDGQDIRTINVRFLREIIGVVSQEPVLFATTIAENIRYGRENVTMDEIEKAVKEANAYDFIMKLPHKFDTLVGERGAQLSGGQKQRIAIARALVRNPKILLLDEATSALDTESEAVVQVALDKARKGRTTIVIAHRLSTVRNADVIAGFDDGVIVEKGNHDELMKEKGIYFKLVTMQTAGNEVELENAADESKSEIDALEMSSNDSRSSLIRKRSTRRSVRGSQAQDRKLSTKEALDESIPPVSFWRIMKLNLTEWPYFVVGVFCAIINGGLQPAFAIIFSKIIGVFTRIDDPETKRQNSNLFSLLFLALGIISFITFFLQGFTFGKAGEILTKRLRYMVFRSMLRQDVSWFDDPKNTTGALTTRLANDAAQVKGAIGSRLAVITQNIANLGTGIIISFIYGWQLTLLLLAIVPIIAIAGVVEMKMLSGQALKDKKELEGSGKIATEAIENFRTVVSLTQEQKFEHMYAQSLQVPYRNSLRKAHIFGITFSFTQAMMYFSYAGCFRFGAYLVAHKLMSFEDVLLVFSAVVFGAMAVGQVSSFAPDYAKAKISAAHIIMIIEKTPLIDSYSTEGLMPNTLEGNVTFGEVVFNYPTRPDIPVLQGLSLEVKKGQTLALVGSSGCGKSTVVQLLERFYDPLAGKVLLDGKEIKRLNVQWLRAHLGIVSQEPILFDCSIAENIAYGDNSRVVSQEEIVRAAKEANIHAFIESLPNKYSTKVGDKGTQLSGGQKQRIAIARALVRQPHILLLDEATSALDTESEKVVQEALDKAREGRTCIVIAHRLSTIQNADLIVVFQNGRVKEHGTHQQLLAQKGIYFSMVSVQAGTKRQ

Consider `O=C1C[C@@H](c2ccc(O)cc2)Oc2cc(O)cc(O)c21`, for which the molecule was classed as inactive in test [1], in test [2], in [3], in [4], in test [5] and in [6]. In addition, in test [7], the result was inactive.
Take `COc1ccc2cc1Oc1ccc(cc1)C[C@H]1c3cc(c(OC)cc3CCN1C)Oc1c(OC)c(OC)cc3c1[C@H](C2)N(C)CC3`: the survival in test [8] is 1.58.
For `CC(=O)N[C@@H](CC(=O)O)C(=O)N[C@@H](CCC(=O)O)C(=O)O` (Ac-Asp-Glu-OH), in [8], the survival was 16.7. Further, the remaining activity in [9] was 82.4%.
Take `COc1ccc(C(C)=O)c(O)c1`: the AC50 in [2] was 0.0132 µM (active).
With `C[N+](C)(C)CCO`, the fluorescence ratio (interference) in [10] is 1.
Take `O=C(CCc1ccc(O)cc1)c1c(O)cc(O)cc1O`: in [10], the fluorescence ratio (interference) is 1. Moreover, the outcome in [1], in [3], in [11], in test [6] and in [7] was inactive.
As for `c1ccc2c(Cc3c[nH]c4ccccc34)c[nH]c2c1`, the survival in test [8] was 89.8. The molecule was called inactive in test [1], in [11], in test [5] and in [7].
Consider `Cc1cc(O)c2c(c1)C(=O)c1cccc(O)c1C2=O`, for which the outcome in [1], in [2], in test [4], in test [11], in [6] and in [7] was inactive.
For the molecule `CC1=C(/C=C/C(C)=C/C=C/C(C)=C/C=C/C=C(C)/C=C/C=C(C)/C=C/C2=C(C)CCCC2(C)C)C(C)(C)CCC1`, the outcome in [2], in test [3], in test [5] and in test [7] was inactive.
With `CCCc1nn(C)c2c(=O)[nH]c(-c3cc(S(=O)(=O)N4CCN(C)CC4)ccc3OCC)nc12`, the molecule was classed as inactive in [1], in [3], in test [4], in test [11], in test [6] and in test [7].
On to `c1coc(CNc2ncnc3nc[nH]c23)c1`, for which the fluorescence slope change in [12] is 8.8%. The survival in test [8] was 3.5. Besides, the result in test [1], in test [2], in test [3], in test [4], in test [11] and in [5] was inactive. Further, the molecule was called inactive in [6] and in test [7].
On to `CC[C@H]1OC(=O)[C@H](C)[C@@H](O[C@H]2C[C@@](C)(OC)[C@@H](O)[C@H](C)O2)[C@H](C)[C@@H](O[C@@H]2O[C@H](C)C[C@H](N(C)C)[C@H]2O)[C@](C)(O)C[C@@H](C)/C(=N\OCOCCOC)[C@H](C)[C@@H](O)[C@]1(C)O`, for which the molecule was called inactive in test [2], in test [3], in test [4] and in [5].
Take `CN(C)CCN(Cc1cccs1)c1ccccn1`: in test [8], the survival is 13.8. Moreover, the fluorescence ratio (interference) in test [10] is 1.
For the molecule `NC[C@H]1O[C@H](O[C@H]2[C@H](O)[C@@H](O[C@H]3O[C@H](CO)[C@@H](O)[C@H](N)[C@H]3O)[C@H](N)C[C@@H]2N)[C@H](N)C[C@@H]1O`, the molecule was called inactive in [1], in test [2], in [3], in test [4], in [11] and in test [5]. Also, the molecule was classed as inactive in test [6] and in test [7].
Regarding `COc1cc(/C=C/C(=O)O)ccc1O`, the molecule was called inactive in test [2], in test [3], in test [4] and in test [5].
`O=c1c(O)c(-c2ccc(O)cc2O)oc2cc(O)cc(O)c12`: the fluorescence ratio (interference) in test [10] is 1. For the same molecule, the outcome in [1], in test [2], in [3], in test [4], in test [11] and in [5] was inactive. For the same molecule, the result in [6] and in test [7] was inactive.
For the molecule `Nc1ccc(S(=O)(=O)Nc2ncccn2)cc1`, in [8], the survival was 31.2. Also, the outcome in test [2], in [3], in [4] and in test [5] was inactive.
Turning to `COc1cc2c(cc1OC)[C@@H]1C(=O)c3ccc4c(c3O[C@@H]1CO2)C=CC(C)(C)O4`, the AC50 in [2] was 23.5 µM (active); in test [6], 18.6 µM (active). Moreover, the result in test [7] was inactive.
On to `COc1ccc(-c2coc3cc(O)cc(O)c3c2=O)cc1`, for which, in test [1], the AC50 was 26.3 µM (active). The molecule was called inactive in test [3] and in [5].
`O=C(O)/C=C/c1ccc(O)c(O)c1`: in test [10], the fluorescence ratio (interference) is 1. For the same molecule, in [4], the AC50 is 20.9 µM (active).
Turning to `CN1C2CCC1CC(OC(=O)C(CO)c1ccccc1)C2` (configuration not stated), the survival in [8] is 7.25. In [10], the fluorescence ratio (interference) is 0.9 and 1.1. Besides, the outcome in test [2], in test [3], in test [11], in [5] and in test [7] was inactive.
Regarding `O=c1cc(-c2ccccc2)oc2cc(O)cc(O)c12`, the survival in test [8] was 11.8. The molecule was classed as inactive in test [2], in test [3], in [4], in test [5] and in test [6].

By remaining activity is commonly meant the share of the control activity or signal that is left under treatment. One may read the AC50 as the concentration at which the activity in the assay is half-maximal.
